The text below walks through data of the supplement of paper PMC9135407.

Each structure is given as a SMILES string. Several values for one entry are separate records, joined by “and”; a condition that tells them apart may be missing. Equal values may be shown once. Where a name gives a salt, the structure may show the parent alone. About 620 (11%) of roughly 5,800 compounds showed activity. This is one part of a sample in which actives are shown more often than they occur. Values without a mark were called inactive.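 The calls were made as follows: active = score above a cut-off or among the top three wells of a plate; in these data no inactive exceeds 0.85.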 Bounds are passed on as bounds.

The subject of this assay is primary human hepatic stellate cells (donor 1). Kind of assay: scaled lipid accumulation score (0 = DMSO-like, 1 = nortriptyline-like); higher = stronger HSC inactivation (lipid re-accumulation), active = hit call of the paper. The following applies: 48 h.
Setting [1] is: library stock concentration: 10 mM.
Setting [2] is: library stock concentration: 3.33 mM.
Setting [3] is: library stock concentration: 80 uM.
Where [4] appears, read: library stock concentration: 400 uM.
Setting [5] is: library stock concentration: 2 mM.

For `CC(C)(C)NCC(O)COc1cccc2[nH]c(=O)[nH]c12` (centres undefined), the “scaled lipid accumulation score” value under setting [1] is not above -0.047.

As for `COc1ccccc1OCCNCC(O)COc1cccc2[nH]c3ccccc3c12` (centres undefined) [Carvedilol] [listing 1 of 5 here], the “scaled lipid accumulation score” value under setting [1] is 1.18 (active).

As for `CC(C)NCC(O)COc1cccc2[nH]ccc12` (centres undefined), the “scaled lipid accumulation score” value under setting [1] was not above 0.

With `COc1ccccc1OCC(O)CO` (centres undefined) [Guaifenesin], the “scaled lipid accumulation score” value is not above 0. The “scaled lipid accumulation score” value under setting [2] is not above 0. Besides, the “scaled lipid accumulation score” value under setting [1] is 0.084 and ≤ 0.

Consider `CC(C)NCC(O)COc1cccc2[nH]ccc12` (centres undefined) [Pindolol], for which the “scaled lipid accumulation score” value was not above 0. For the same molecule, the “scaled lipid accumulation score” value (library stock concentration: 8.1 mM) is ≤ -0.006 and 0.131. Moreover, under setting [1], the “scaled lipid accumulation score” value was ≤ 0 and ≤ -0.055 and 0.071.

Regarding `COc1ccccc1OCCNCC(O)COc1cccc2[nH]c3ccccc3c12` (centres undefined) [Carvedilol] [listing 2 of 5 here], the “scaled lipid accumulation score” value under setting [1] was 1.1 (active).

In the case of `COc1ccccc1OCCNCC(O)COc1cccc2[nH]c3ccccc3c12` (centres undefined) [Carvedilol tartrate], the “scaled lipid accumulation score” value under setting [1] was 0.276.

As to `CC(C)NC[C@H](O)COc1cccc2[nH]ccc12` [(S)-(-)-Pindolol], the “scaled lipid accumulation score” value under setting [1] was 0.001.

For the molecule `CC(C)NC[C@H](O)COc1cccc2[nH]ccc12` [S(-)-Pindolol], the “scaled lipid accumulation score” value under setting [1] was not above -0.07.

Regarding `COc1ccccc1OCCNCC(O)COc1cccc2[nH]c3ccccc3c12` (centres undefined) [Carvedilol] [listing 3 of 5 here], under setting [1], the “scaled lipid accumulation score” value was 1.57 (active).

In the case of `COc1ccccc1OCC(O)COC(N)=O` (centres undefined) [Methocarbamol], the “scaled lipid accumulation score” value was not above 0. Besides, under setting [2], the “scaled lipid accumulation score” value is not above 0. In addition, where the note is “library stock concentration: 8.3 mM”, the “scaled lipid accumulation score” value is not above -0.001. In addition, under setting [1], the “scaled lipid accumulation score” value was not above 0.

In the case of `COc1ccccc1OCCNCC(O)COc1cccc2[nH]c3ccccc3c12` (centres undefined) [Carvedilol] [listing 4 of 5 here], under setting [1], the “scaled lipid accumulation score” value is 0.936 (active).

With `COc1ccccc1OCCNCC(O)COc1cccc2[nH]c3ccccc3c12` (centres undefined) [Carvedilol] [listing 5 of 5 here], the “scaled lipid accumulation score” value by setting is: under setting [2], not above 0; (library stock concentration: 4.9 mM) 0.302 and 0.4.

Turning to `C[C@](N)(Cc1ccc(O)cc1)C(=O)O` [L-alpha-Methyl-p-tyrosine], the “scaled lipid accumulation score” value under setting [1] was 0.166.

In the case of `CC(C)(C)NS(=O)(=O)c1cncc(-c2cc(F)c3nc(N)nn3c2)c1`, the “scaled lipid accumulation score” value reads like this: under setting [2], not above 0; under setting [1], not above -0.001.

As for `O=C(Cc1ccccc1)NO` [Phenylacetohydroxamic acid], the “scaled lipid accumulation score” value under setting [1] is not above 0.

With `CCCC(=O)O[C@]1(C(=O)COC(C)=O)CC[C@H]2[C@@H]3C[C@H](F)C4=CC(=O)C=C[C@]4(C)[C@@]3(F)[C@@H](O)C[C@@]21C` [Difluprednate], the “scaled lipid accumulation score” value under setting [2] was not above 0 and the “scaled lipid accumulation score” value under setting [1] is not above -0.001.

`O=NN(CCCl)C(=O)NCCCl` [Carmustine]: the “scaled lipid accumulation score” value by setting is: (library stock concentration: 9.3 mM) not above 0; under setting [1], not above 0.

For `C[N+](C)(C)CCO.[Br-]` [Choline bromide], the “scaled lipid accumulation score” value under setting [1] is not above 0.

For `CC(C)C[C@@H]1NC(=O)[C@H](CCCN)NC(=O)[C@H](C(C)C)NC(=O)[C@H](Cc2ccc(O)cc2)N[C@@H](CCC(=O)O)C(=O)N[C@@H](CC(N)=O)C(=O)[C@@H](Cc2ccccc2)NC(=O)[C@H](Cc2ccccc2)NC(=O)[C@@H]2CCCN2C(=O)[C@@H](Cc2ccccc2)NC1=O` [Tyrothricin], the “scaled lipid accumulation score” value by setting is: (library stock concentration: 1.6 mM) not above 0; under setting [1], not above 0.

As for `COC(=O)CCCCCCC1C(O)CC(O)C1CCC(O)CSc1ccccc1F` (centres undefined), the “scaled lipid accumulation score” value (library stock concentration: 1 mM) was not above 0.

As for `CC(=O)O/N=C1\C(=O)N(Cc2cc(Cl)ccc2Cl)c2ccc(Cl)cc21`, the “scaled lipid accumulation score” value was not above -0.009 under setting [2] and not above 0 under setting [1].

On to `NC(C(=O)O)c1cc(O)cc(O)c1` (racemic), for which the “scaled lipid accumulation score” value under setting [1] was 0.017.

With `C[C@H](O)[C@H](O)[C@@H](O)[C@@H](O)C=O` [L-(+)-Rhamnose Monohydrate], the “scaled lipid accumulation score” value reads like this: under setting [2], not above 0; under setting [1], not above 0.

Take `CC(C)Nc1cccnc1N1CCN(C(=O)c2cc3cc(NS(C)(=O)=O)ccc3[nH]2)CC1` [Delavirdine mesylate]: the “scaled lipid accumulation score” value (library stock concentration: 4.4 mM) was not above -0.006.

As for `COc1cc(Nc2ncc(F)c(Nc3ccc4c(n3)NC(=O)C(C)(C)O4)n2)cc(OC)c1OC` [R406 (free base)], the “scaled lipid accumulation score” value is 0.918 (active) under setting [2] and 1.16 (active) under setting [1].

On to `COc1cc(Nc2ncc(F)c(Nc3ccc4c(n3)NC(=O)C(C)(C)O4)n2)cc(OC)c1OC` [listing 1 of 2 here], for which the “scaled lipid accumulation score” value under setting [1] was 1.06 (active).

For `COc1cc(Nc2ncc(F)c(Nc3ccc4c(n3)N(COP(=O)(O)O)C(=O)C(C)(C)O4)n2)cc(OC)c1OC` [Fostamatinib (R788)] [listing 1 of 2 here], the “scaled lipid accumulation score” value under setting [2] is 0.198.

Regarding `COc1cc(Nc2ncc(F)c(Nc3ccc4c(n3)NC(=O)C(C)(C)O4)n2)cc(OC)c1OC` [listing 2 of 2 here], the “scaled lipid accumulation score” value under setting [3] is not above 0, the “scaled lipid accumulation score” value under setting [4] was 0.072, the “scaled lipid accumulation score” value under setting [5] is 0.159 and the “scaled lipid accumulation score” value under setting [2] was 0.03.

As to `COc1cc(Nc2ncc3c(n2)-c2ccc(Cl)cc2C(c2c(F)cccc2OC)=NC3)ccc1C(=O)O` [Alisertib (MLN8237)], the “scaled lipid accumulation score” value by setting is: under setting [2], not above 0; under setting [1], not above 0.

As for `COc1cc(Nc2ncc3c(n2)-c2ccc(Cl)cc2C(c2c(F)cccc2OC)=NC3)ccc1C(=O)O` [Alisertib], the “scaled lipid accumulation score” value by setting is: under setting [3], not above 0; under setting [4], not above 0; under setting [5], not above 0; under setting [1], not above 0.

For `C=CC(=O)Nc1cccc(Nc2nc(Nc3ccc(OCCOC)cc3)ncc2F)c1` [Spebrutinib], the “scaled lipid accumulation score” value was not above -0.001 under setting [3], not above -0.001 under setting [4], not above -0.001 under setting [5] and 0.202 under setting [1].

As for `COc1cc(Nc2ncc3ccn(-c4cccc(CCC#N)c4)c3n2)cc(OC)c1OC` [Keratinocyte Differentiation Inducer], under setting [2], the “scaled lipid accumulation score” value was 0.501 and ≤ 0.

`C=CC(=O)Nc1cccc(Nc2nc(Nc3ccc(OCCOC)cc3)ncc2F)c1`: the “scaled lipid accumulation score” value under setting [2] is not above -0.009 and the “scaled lipid accumulation score” value under setting [1] was 0.576.

As for `COc1cc(Nc2ncc(F)c(Nc3ccc4c(n3)N(COP(=O)(O)O)C(=O)C(C)(C)O4)n2)cc(OC)c1OC` [Fostamatinib (R788)] [listing 2 of 2 here], the “scaled lipid accumulation score” value under setting [1] is 1.01 (active).

For `COc1cc(Nc2ncc(F)c(Nc3ccc4c(n3)NC(=O)C(C)(C)O4)n2)cc(OC)c1OC.O=S(=O)(O)c1ccccc1`, the “scaled lipid accumulation score” value under setting [1] is 0.882 (active).

For `CCCC(CCC)C(=O)O[C@H]1C[C@H]2CC[C@@H](C1)[N+]2(C)C` [Anisotropine methyl bromide], the “scaled lipid accumulation score” value under setting [1] is 0.296.

As to `OC[C@H]1O[C@H](O[C@H]2[C@H](O)[C@@H](O)C(O)O[C@@H]2CO)[C@H](O)[C@@H](O)[C@@H]1O` (some centres undefined), under setting [1], the “scaled lipid accumulation score” value is not above 0.
